HSF1 activator: increases HSF-1 driven luciferase reporter signal. NIH3T3-HGL HSF-1 luciferase reporter, MG132, 8 h; 100% = twice DMSO control signal. activation, % at 9 µM. hit rate 1.7% among 300,000;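 active = mean replicate activation of at least 50% with a set share of replicates each reaching 50%; inconclusive = only one of those two conditions met; inactive = mean below 50% and too few replicates reaching it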;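 also: 0% = median of the neutral control wells and 100% = twice that signal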
MITF act: increases MITF-driven TRPM1 promoter luciferase signal; SK-MEL-5 TRPM1-promoter luciferase, 24 h; % of positive control, neutral wells = 0; activation, % at 12.5 µM; hit rate 0.75% among 300,000;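 active = mean activation of at least 80% with every replicate also reaching 80%; inconclusive = mean reaches 80% but some replicate falls short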;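 also: 0% = neutral control wells and 100% = parthenolide positive control wells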
Wnt bcat act: activates Wnt/beta-catenin signaling in a reporter cell assay; activator, plate reader; activation, % at 9.35 µM; hit rate 1.2% among 300,000; in the data active = activation above about 30%, passing the limit was not always enough; inconclusive = no clear call, values can overlap the other calls;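 also: 0% = neutral control wells and 100% = positive control wells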
esBAF inh: blocks esBAF chromatin remodeling in mouse ES cells | Bmi1-luciferase knock-in reporter, 24 h; 100% = twice the neutral-well signal | reporter increase, % at 12.5 µM | hit rate 2% among 350,000 | AID 602393; in the data active = activation above about 40%; inconclusive = no clear call, values can overlap the other calls;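 also: 0% = median of the plate's neutral control wells and 100% = double that signal; a rise in the Bmi1 reporter signal indicates esBAF inhibition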
HSF1 inh: HSF1 inhibition; NIH3T3-HGL HSE-luciferase, MG132-induced, luminescence 8 h; stronger effect = lower value; activity change, negative = inhibition, % at 7.5 µM (by protocol); hit rate 0.77% among 300,000; AID 2098;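 active = more than half of replicate wells show activity change below -50%, luminescence cut by over half; inconclusive = some wells, but at most half, below -50%; inactive = no replicate well below -50%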;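 also: luciferase reports HSF-1 transcriptional activity via heat shock element; 0% = median of DMSO wells and -100% = zero luminescence signal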
An asterisk follows results filed as active; ? = inconclusive; . = not tested or not shown. A selection: hits, their analogues and other compounds. The true share with any hit is near 3.9%.

SMILES | HSF1 activator | MITF act | Wnt bcat act | esBAF inh | HSF1 inh
CO[C@H]1CN(C)C(=O)c2ccc(NS(=O)(=O)c3ccc(F)cc3)cc2OC[C@H](C)NC[C@H]1C | . | . | . | -0.2 | .
O=C(/C=C/c1ccccc1Cl)Nc1ccncc1 | 53.1* | 55.6 | . | . | 37.9
O=S(=O)(Nc1ccc2c(c1)OCCO2)c1cccc2nsnc12 | -67.0 | -11.9 | . | . | -59.4*
CC(C)CN(CC(C)C)c1nc(N)c(C#N)c(CC#N)c1C#N | 131.9* | 7.1 | -6.2 | -5.3 | 111.8
COc1ccc(NC(=O)N(C)C[C@H]2Oc3ccc(NS(=O)(=O)c4cn(C)cn4)cc3CC(=O)N([C@@H](C)CO)C[C@@H]2C)cc1 | . | . | . | -3.7 | .
CO[C@H]1CN(C)C(=O)c2ccc(NC(=O)Cc3ccccc3)cc2OC[C@H](C)N(C)C[C@H]1C | . | . | . | 2.9 | .
COc1ccc(NC(=O)Nc2ccc3c(c2)C(=O)N([C@@H](C)CO)C[C@H](C)[C@@H](CN(C)Cc2ccc(C(=O)O)cc2)OCCCC[C@H](C)O3)cc1 | . | . | . | -1.7 | .
CNC(=O)COc1coc(CN2CCN(C(=O)c3ccco3)CC2)cc1=O | 0.1 | -2.2 | 34.9* | -1.6 | -4.0
C/C=C/c1cnc2c(c1)C(=O)N([C@H](C)CO)C[C@@H](C)[C@@H](CN(C)C(=O)NC1CCCCC1)O2 | . | . | . | 0.3 | .
COc1cccc(CNc2nc3cc(-c4ccc(F)cc4)sc3c(=O)n2C)c1OC | . | . | -1.1 | 7.7 | .
O=C(/C=C\c1ccccc1[N+](=O)[O-])Nc1ccccc1 | 30.5 | 54.1 | 7.7 | . | 44.8
O=[N+]([O-])c1ccc(O)c(C=Nc2ccc3oc(Cc4ccc(Cl)cc4)nc3c2)c1 | -77.7 | . | . | . | -73.5*
COc1cccc(NC(=O)Nc2nccc(C)n2)c1 | 24.0 | -5.1 | 6.9 | . | 10.2
O=C(NC1CCN(C(=S)NCc2ccco2)CC1)c1cccc(F)c1 | 15.7 | -10.1 | -0.3 | . | -1.2
CC(C)C#Cc1cnc2c(c1)C(=O)N([C@H](C)CO)C[C@H](C)[C@@H](CN(C)C(=O)CN1CCOCC1)O2 | . | . | . | 5.6 | .
O=C(/C=C/c1cccc(Br)c1)c1ccc2c(c1)OCO2 | 46.7 | 28.6 | 2.4 | -1.3 | 32.6
C[C@H](CO)N1C[C@H](C)[C@@H](CN(C)C(=O)Nc2cccc3ccccc23)Oc2ccc(NC(=O)Nc3ccc4c(c3)OCO4)cc2C1=O | . | . | . | -2.8 | .
C[C@@H]1CN([C@@H](C)CO)S(=O)(=O)c2ccc(C#Cc3cccnc3)cc2O[C@@H]1CN(C)CC1CCOCC1 | . | . | . | 1.3 | .
C[C@@H]1CCCCO[C@H](CN(C)S(=O)(=O)c2cccs2)[C@H](C)CN([C@H](C)CO)C(=O)c2cc(N(C)C)ccc2O1 | . | . | . | 2.9 | .
C[C@]12C=CC(=O)C=C1CC[C@H]1[C@@H]3C[C@@H](O)[C@](O)(C(=O)CO)[C@@]3(C)C[C@H](O)[C@@]12F | -53.0 | 11.8 | 2.0 | 3.2 | -46.6
Cn1c(=O)c2ncn(CC(=O)N/N=C/C=C/c3ccccc3)c2n(C)c1=O | 60.3* | -3.3 | 0.1 | . | 29.8
Cc1cc(C)cc(NS(=O)(=O)c2ccc(NC(=S)Nc3ccccc3)cc2)c1 | 13.0 | -4.2 | 0.2 | . | 9.8
CCCc1cc(=O)oc2cc(C)cc(OCC(=O)NCCCn3ccnc3)c12 | -80.7 | -7.0 | -2.1 | -4.8 | -75.6*
O=C(Nc1cccc([N+](=O)[O-])c1)c1[nH]ncc1Cl | 52.0* | 30.3 | 22.4 | . | 22.1
CCc1nnc(NC(=O)CSc2ncnc3c2cnn3-c2ccc(OC)cc2)s1 | 0.6 | 13.8 | 37.9* | 2.7 | 0.1
SMILES | HSF1 activator | MITF act | Wnt bcat act | esBAF inh | HSF1 inh
CO[C@@H]1CN(C)C(=O)c2cc(NC(=O)Nc3ccccc3Cl)ccc2OC[C@H](C)NC[C@H]1C | . | . | . | 2.3 | .
CN(C)c1ccc(/C=N/NC(=O)CSc2ccccn2)cc1 | -5.9 | . | 47.8* | . | 2.7
O=C(CCSc1ccc(Cl)cc1)N1CCCCCC1 | 107.4* | 73.9 | . | 86.0* | 75.3
C#CCN1C(=O)S/C(=C\c2ccc(-c3ccc(C(=O)O)cc3C)o2)C1=O | 29.7 | 47.2 | 16.2 | 86.4* | 0.7
Cc1cccc(-n2ncc3c(NCc4ccco4)ncnc32)c1 | 34.4 | 46.6 | . | 81.6* | 12.9
C/C(CC(=O)Nc1ccc(Cl)cc1C(F)(F)F)=N\NC(=O)c1cccs1 | 64.6* | -7.0 | 10.2 | 35.1 | 29.4
COc1ccc2nc(C)cc(N/N=C/c3cccc(OC)c3O)c2c1 | 33.0 | . | -6.9 | -3.0 | 28.7
C=CCNC(=S)NNC(=O)c1cccn(Cc2ccc(Cl)c(Cl)c2)c1=O | 81.4* | 3.4 | -17.4 | -3.1 | 23.0
CCOC(=O)C(C(=O)OCC)C1N=C(N)N=C2Oc3ccccc3N21 (stereo unspecified) | -11.0 | 33.0 | . | 89.4* | 4.4
Cn1c(=O)n(CCOc2ccccc2Cl)c2ccccc21 | 20.3 | 38.8 | 4.5 | 78.1* | 9.8
COc1ccc(NC(=O)c2ccc(-c3ccc(C)c4ccccc34)o2)cc1 | -3.2 | 8.5 | 10.7 | 9.7 | 10.9
Cc1cccc(-c2nnc(NC(=O)c3ccco3)s2)c1 | 46.0 | 26.5 | 0.0 | 59.4* | 46.0
O=S(=O)(/N=C(/NC(=S)Nc1ccccc1)c1ccccc1)c1ccc(Cl)cc1 | 30.2 | 111.8* | -0.6 | 68.4* | 25.4
C[C@H]1CN([C@@H](C)CO)C(=O)Cc2cc(NC(=O)C3CC3)ccc2O[C@H]1CN(C)Cc1ccncc1 | . | . | . | -0.8 | .
Cc1noc(C)c1S(=O)(=O)Nc1ccc2c(c1)C(=O)N([C@@H](C)CO)C[C@@H](C)[C@H](CN(C)Cc1ccc(C(=O)O)cc1)O2 | . | . | . | -7.7 | .
CN(C)C(=O)C[C@@H]1C[C@@H]2c3cc(NC(=O)C4CCOCC4)ccc3O[C@@H]2[C@H](CO)O1 | . | . | . | -3.6 | .
O=C(N/N=C/C(Cl)=C\c1ccccc1)c1cnccn1 | 41.1 | 27.4 | . | . | 3.2
COc1ccc(C(=O)N/N=C(\c2ccccc2)c2ccccn2)cc1 | 99.6* | -54.9 | . | . | 38.0
CCOc1ccc(S(=O)(=O)NCc2cccs2)cc1 | -14.6 | 18.4 | . | 8.1 | -2.5
Nc1ccc2c(c1)Cc1cc(Cl)c(Cl)cc1-2 | . | 24.7 | 4.3 | . | .
CN(C)C(=O)c1cccc(-c2ccc3c(c2)[C@@H]2[C@@H](CCN2C(=O)Cc2ccncc2)[C@@H](CO)N3)c1 | . | . | . | 4.5 | .
CCSc1nnc(-c2cccs2)o1 | -3.1 | 43.5 | 4.5 | 43.6* | 1.4
CC(C)NC(=O)N(C)C[C@@H]1Oc2ncc(C#Cc3ccncc3)cc2C(=O)N([C@H](C)CO)C[C@@H]1C | . | . | . | 4.0 | .
CC(=O)C(Cc1ccccc1)NC(=O)CCl (stereo unspecified) | -6.3 | -13.0 | -0.1 | . | 3.1
CO[C@@H]1CN(C)C(=O)c2ccc(NC(=O)NC(C)C)cc2OC[C@H](C)N(C)C[C@H]1C | . | . | . | -1.8 | .
O=C(Nc1ccccc1)c1nnsc1S(=O)c1ccc(Cl)cc1 (stereo unspecified) | 156.7* | -28.7 | -2.6 | 43.8* | 207.8
CCc1ccccc1N(CC(=O)NCc1ccco1)C(=O)CCC(=O)Nc1ccccn1 | -76.5 | 2.8 | -1.9 | -1.4 | -70.4*
Cc1cc(C(=O)CCl)c(C)n1CCc1ccc(Cl)cc1 | 61.3* | -75.4 | -1.5 | 0.1 | 41.2

Compound activity deposited in PubChem by Broad Institute.
